# Results as given in ChEMBL document CHEMBL3988442, “University of Dundee, Small-Polar-MMV Screening Library” (2021).
# Hit rate of the full screen: of about 48,000 compounds, about 13,000 (27%) showed an effect of 50% or more. The list shows a part of the results.
# Tested on: Wolbachia pipientis
# Test: Anti-Wolbachia Cell-Based Screen
# Assay type: functional
# Design: scale not given: in the data most compounds retested in dose-response had high values
# Settings: 5 µM
row,Structure (SMILES),Percent Effect [%]
1,CC1CN(C)CCN1C(=O)COc1cccc(Oc2ccccn2)c1 (stereo not drawn),82.16
2,CCc1ocnc1C(=O)N1CCC2(CC1)OCC(C)O2 (stereo not drawn),-17.17
3,Cc1nc(C(C)C)sc1C(=O)N1CCN(C2CN3CCC2CC3)CC1 (stereo not drawn),76.14
4,Clc1ccc(-n2nnnc2C2(NCc3ccco3)CCCCC2)cc1,73.59
5,Cc1nc(CN2CCO[C@H]3CN(C(=O)Cc4cccs4)C[C@H]32)cs1,2.702
6,CC(=O)C1(c2ccccc2)CCN(C(=O)CC2CNCCO2)CC1 (stereo not drawn),5.115
7,O=C(O)C(F)(F)F.O=C1[C@H]2CN(Cc3ccco3)C[C@H]2CN1c1cncnc1,5.677
8,CC(Cn1cncn1)NCc1n[nH]c2c1CCCCC2 (stereo not drawn),-17.11
9,Cc1nc(CN2CCOCC3(CCN(c4ncccn4)C3)C2)cs1.O=C(O)C(F)(F)F.O=C(O)C(F)(F)F (stereo not drawn),-16.84
10,CNS(=O)(=O)CC(=O)NC(C)Cc1ccc(Br)cc1 (stereo not drawn),-6.603
11,O=C(O)C(F)(F)F.O=C(O)C(F)(F)F.O=C1CO[C@@H]2CN(Cc3cccs3)C[C@H]2N1Cc1ccncc1,-4.405
12,Cc1ncsc1CN1CC[C@H]2C[C@H](c3ccncn3)O[C@@H]2C1,-3.058
13,CC(C)(C)n1cc(C2=CCN(CCc3ccccn3)CC2)cn1,15.47
14,COCCN1C(=O)CC[C@@H]2[C@@H]1CCN2Cc1c(C)noc1C.O=C(O)C(F)(F)F,103.6
15,CO[C@@H]1CCN(Cc2cccs2)[C@@H]2CN(Cc3ccncc3)C[C@@H]21.O=C(O)C(F)(F)F.O=C(O)C(F)(F)F.O=C(O)C(F)(F)F,96.91
16,Cc1cccc(CNC(Cc2ccsc2)c2nccs2)n1 (stereo not drawn),152.6
17,O=C(O)C(F)(F)F.O=C(O)C(F)(F)F.O=C1CC2(CCN(Cc3cccnc3)C2)CN1c1cccc(F)c1 (stereo not drawn),15.74
18,Cc1c(C2N3C[C@]4(C)CN2C[C@](C)(C3)C4=O)[nH]c(=O)[nH]c1=O (stereo partly drawn),140.1
19,CN1C(=O)CCC12CCCN(Cc1nccs1)C2.O=C(O)C(F)(F)F (stereo not drawn),0.9809
20,CCN(CC)C[C@H]1CN2CC[C@H]1C[C@@H]2CNC(=O)c1ccco1,-16.25
21,Cc1ccc2c(c1)C1(CCNCC1)CC2NC1CC1.Cl.Cl (stereo not drawn),133.8

row,Structure (SMILES),Percent Effect [%]
1,Cc1nc(NCc2ccco2)nc2c1COCC21CCNC1.O=C(O)C(F)(F)F (stereo not drawn),-14.58
2,CC[C@@H]1N(Cc2cccnc2)CCC[C@]12CCC(=O)N2C.O=C(O)C(F)(F)F.O=C(O)C(F)(F)F,114.6
3,O=C(O)C(F)(F)F.O=S(=O)(C1CC1)N1CCOC2(CCCN(Cc3ccccn3)C2)C1 (stereo not drawn),85.16
4,COc1cc(N2CCN(CC3CC3)c3nc(C)ccc3C2)ncn1,95.93
5,COCc1cncc2c1CCN(Cc1cccnc1)C2,101.9
6,CCCc1nc(N2CCCC3(CCNC3)C2)c2cnn(C)c2n1 (stereo not drawn),-0.0368
7,CN(C)C(=O)COC[C@@]12CCC[C@@H]1CNC2.O=C(O)C(F)(F)F,-7.185
8,C[C@H]1CN2C[C@H](O)CC2CN1Cc1ccncc1 (stereo partly drawn),120.2
9,CN1CCC2(COCc3cnc(-c4ccccc4)nc32)C1.O=C(O)C(F)(F)F (stereo not drawn),9.461
10,O=C(O)C(F)(F)F.O=C(O)C(F)(F)F.c1cncc(CO[C@H]2CC[C@H]3[C@@H]2OCCN3C2CCOCC2)c1,-9.441
11,CCCn1ncc(CN2CCCC(C(=O)c3ccc(Cl)cc3C)C2)c1C (stereo not drawn),-13.45
12,O=S(=O)(C1CC1)N1CCC2(CCCN(Cc3ccccn3)C2)CC1,112.9
13,CCS(=O)(=O)N1CCN(CC2CC2)c2ncccc2C1,115
14,O=C(O)C(F)(F)F.O=C(O)C(F)(F)F.O=C1CO[C@@H]2CN(CC3CCOCC3)C[C@H]2N1Cc1ccncc1,87.76
15,CCc1cnc(N2CC3(CCN(Cc4ccsc4)C3)C2)nc1.O=C(O)C(F)(F)F,18.1
16,CN(C)C(=O)[C@@H]1CC[C@@H]2[C@@H](CCN2Cc2ccccn2)O1.O=C(O)C(F)(F)F.O=C(O)C(F)(F)F,-15.27
17,COCCN1CCCC12CCCN(c1ncccn1)C2 (stereo not drawn),-3.4
18,CS(=O)(=O)N1CCOCC2(CN(Cc3ccccn3)CCO2)C1.O=C(O)C(F)(F)F.O=C(O)C(F)(F)F (stereo not drawn),-5.644
19,Cc1ncsc1CN1C[C@@H](OCc2ccncc2)[C@H]2OCCC[C@H]21.O=C(O)C(F)(F)F.O=C(O)C(F)(F)F,-3.825
20,CN1CCN(c2ccc(CO)cc2F)CC1,13.78
21,OCCN1CCOC2(CCCN(c3ncccn3)C2)C1 (stereo not drawn),10.98

row,Structure (SMILES),Percent Effect [%]
1,CC(NC(=O)CN1CCCC1=O)c1ccc(Cl)s1 (stereo not drawn),-9.497
2,CNc1ncccc1C(=O)N1CCN(C)C2(CCN(C)CC2)C1,-3.315
3,COCC(=O)NC[C@H]1C[C@@H]2CCN1C[C@@H]2CN1CCc2ccccc21,-6.803
4,O=C(C1CC1)N1CCN2C[C@H](c3ccccc3)[C@@H](CO)[C@H]2C1,105.4
5,CC(=O)N1CCN([C@@H]2CN(C(=O)Cc3ccccc3C)C[C@H]2O)CC1,157.7
6,Cc1ccc2c(c1)C1(CCNCC1)CC2NC(C)C.Cl.Cl (stereo not drawn),-0.3898
7,CN(CCc1ccc(F)cc1)Cc1nc2c(cnn2C)c(=O)[nH]1,17.64
8,CO[C@H]1CN(CC2CC2)[C@@H]2CCCO[C@H]12.O=C(O)C(F)(F)F,102.7
9,Cc1noc([C@]23COC[C@H]2CN(Cc2cc(C)on2)C3)n1.O=C(O)C(F)(F)F,2.509
10,CCOC(=O)[C@@H]1[C@@H](c2ccccc2)CN2CCN(C(=O)C3CC3)C[C@H]12,90.7
11,Cc1ncccc1OCC(=O)N1CCN[C@H]2CS(=O)(=O)C[C@H]21,-3.722
12,CC[C@@H]1N(Cc2ccccn2)CCC[C@]12CCC(=O)N2CCOC,95.06
13,COCCN1CCN(Cc2ccncc2)c2ncccc2C1.O=C(O)C(F)(F)F.O=C(O)C(F)(F)F.O=C(O)C(F)(F)F,-7.245
14,Cc1noc(C)c1CN1C[C@H](OCC(=O)N(C)C)[C@H]2OCCC[C@H]21.O=C(O)C(F)(F)F,-4.98
15,CN1C(=O)C2(CCN(Cc3cccnc3)CC2)c2cccc(F)c21.Cl,9.194
16,O=S(=O)(c1ccc(Cl)cc1)N1C[C@@H]2CCN[C@@H]2C1,-24.32
17,O=C(Cc1cccc(F)c1)N1CCN2C[C@H](Oc3cncnc3)C[C@H]2C1.O=C(O)C(F)(F)F,1.194
18,CN(Cc1cc(C2CC2)on1)C(=O)CN1CC(c2ccccc2)CC1=O (stereo not drawn),-9.848
19,O=C(O)C(F)(F)F.O=C(O)C(F)(F)F.c1cnc(N2CC[C@@H]3CN(Cc4ccncc4)CCO[C@@H]3C2)nc1,-13.84
20,Cc1noc(C)c1CN1CCN(C)c2ncccc2C1.O=C(O)C(F)(F)F.O=C(O)C(F)(F)F,-16.26
21,CNC(=O)[C@@H]1C[C@H]2CN(Cc3c(C)noc3C)C[C@H]2N1C(C)C.O=C(O)C(F)(F)F.O=C(O)C(F)(F)F,-23.54
